Experiment [1] can be described thus: qHTS assay to identify small molecule agonists of the AP-1 signaling pathway - cell viability counter screen (AID 1159525; calls by dose curve; also: nearly all actives have a fitted effect of over 55% in size; also: potency is read from the fitted curve at half-maximal effect). In outline:
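AP-1-bla ME-180 cells in Opti-MEM with 0.5% dialyzed FBS, compound exposure 5 h at 37 C in 15-point titration. Viability read in the same wells as ATP content by CellTiter-Glo luminescence, normalised to tetra-n-octylammonium bromide and DMSO controls.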
(In general: Quantitative high-throughput screening tests each substance at several concentrations.)

Experiment [2] is described as follows: qHTS assay to identify small molecule agonists of the estrogen related receptor signaling pathway with the pleiotropic PPARgamma coactivator (PGC) (AID 1224823). Also: % is scaled to controls: 0 for no effect and ±100 for the full control effect. In outline:
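Cell-based luciferase assay in the NTP-supplied PGC/ERR line, 2,000 cells/well; 18 h compound exposure at 37 C, luminescence after One-Glo.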

Experiment [3] is described as follows: qHTS RealTime-Glo MT Cell Viability Assay in HepG2 cells - 40 hour (AID 1224870). Also: nearly all actives have a fitted effect of over 50% in size. Also: potency is read from the fitted curve at half-maximal effect. In outline: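 HepG2 cells (600/well) mixed with RealTime-Glo MT reagent, settled 5 h at 37 C/5% CO2 before compound addition. Nonlytic NanoLuc luminescence from viable-cell prosubstrate reduction read repeatedly during 40 h treatment at 37 C.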
Experiment [4] in a line: A CellTox Green Cytotoxicity Assay to monitor cytotoxicity in HEK293 cells - 40 hour (AID 1224871). Also: nearly all actives have a fitted effect of over 45% in size. Also: potency is read from the fitted curve at half-maximal effect. In outline:
(§1)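 Cytotoxicity was tracked continuously in HEK293 cells by a DNA-binding dye excluded from viable cells. Compounds were transferred in DMSO 5 h after seeding; fluorescence was recorded at intervals up to 40 h.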

Experiment [5] is described as follows: qHTS RealTime-Glo MT Cell Viability Assay in HEK293 cells - 40 hour (AID 1224874). Also: nearly all actives have a fitted effect of over 50% in size. Also: potency is read from the fitted curve at half-maximal effect. As to max response: % is scaled to controls: 0 for no effect and ±100 for the full control effect. The note with it: RealTime-Glo luminescence; max response: stronger effect = lower value. In outline:
(§2)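 Nonlytic bioluminescent viability monitoring. HEK293 at 600 cells/well with reagent; 5 h settle; compound transfer by pintool; plates held at 37 C and read at set time points.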

A short description of experiment [6]: qHTS RealTime-Glo MT Cell Viability Assay in HepG2 cells - 32 hour (AID 1224877). Also: nearly all actives have a fitted effect of over 55% in size. Also: potency is read from the fitted curve at half-maximal effect. In outline: (§3)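 HepG2 cells (600/well) were dispensed with RealTime-Glo reagents, incubated 5 h at 37 °C, then treated with compounds in DMSO for up to 40 h. Nonlytic NanoLuc luminescence reflecting viable cells was read at each stated time point.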
Experiment [7] in a line: qHTS RealTime-Glo MT Cell Viability Assay in HEK293 cells - 0 hour (AID 1224880). Also: top concentration of the series differs between compounds; % is scaled to controls: 0 for no effect and ±100 for the full control effect; nearly all actives have a fitted effect of over 45% in size. In outline:
as §2

Experiment [8] can be described thus: A CellTox Green Cytotoxicity Assay to monitor cytotoxicity in HEK293 cells - 16 hour (AID 1224888). Also: nearly all actives have a fitted effect of over 35% in size. Also: potency is read from the fitted curve at half-maximal effect. In outline:
as §1

Experiment [9] in a line: qHTS RealTime-Glo MT Cell Viability Assay in HepG2 cells - 0 hour (AID 1224889). Also: % is scaled to controls: 0 for no effect and ±100 for the full control effect; nearly all actives have a fitted effect of over 50% in size. In outline:
as §3

Experiment [10] is described as follows: A CellTox Green Cytotoxicity Assay to monitor cytotoxicity in HepG2 cells - 8 hour (AID 1224890). Also: nearly all actives have a fitted effect of over 45% in size. Also: potency is read from the fitted curve at half-maximal effect. In outline:
(§4)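 Real-time, homogeneous cytotoxicity readout: dead-cell DNA staining by CellTox Green in HepG2 monolayers, fluorescence measured at timed intervals up to 40 h of continuous compound exposure.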

A short description of experiment [11]: qHTS assay to identify small molecule antagonists of the estrogen receptor alpha (ER-alpha) signaling pathway using the BG1 cell line in the presence of 0.1 nM 17-beta-estradiol - cell viability counter screen (AID 1259241). Also: nearly all actives have a fitted effect of over 40% in size. Also: potency is read from the fitted curve at half-maximal effect. In outline:
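VM7Luc4E2, 4,000 cells/well, phenol red-free medium + 10% charcoal-stripped FBS; 24 hr plating; cpd + 0.1 nM E2 final, 22 hr 37C/5% CO2; CellTiter-Fluor 30 min, fluorescence.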

Experiment [12] in a line: qHTS assay to identify small molecule antagonists of the androgen receptor (AR) signaling pathway using the MDA cell line in the presence of 0.5 nM R1881 - cell viability counter screen (AID 1259242). Also: nearly all actives have a fitted effect of over 45% in size. Also: potency is read from the fitted curve at half-maximal effect. In outline: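 Cytotoxicity toward MDA-kb2 cells is measured by CellTiter-Fluor live-cell protease fluorescence after 16 hr compound exposure at 37C in the presence of 0.5 nM R1881 stimulator.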

The nature of experiment [13]: qHTS assay to identify small molecule HDAC inhibitors - cell viability counter screen (AID 1259365). Also: series mostly up to about 92 µM; % is scaled to controls: 0 for no effect and ±100 for the full control effect; nearly all actives have a fitted effect of over 50% in size. In outline:
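Luminescence from CellTiter-Glo, developed 30min at room temperature, reports viability of wild-type HCT-116 cells treated 2hr with compounds at 37 C and 5% CO2 after overnight plating.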

A short description of experiment [14]: qHTS assay to identify small molecule antagonists of the sonic hedgehog signaling (Shh) pathway (AID 1259369; calls by dose curve; also: nearly all actives have a fitted effect of over 45% in size; also: potency is read from the fitted curve at half-maximal effect). In outline:
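Inhibition of Shh signalling is measured as reduced Gli1-response-element firefly luciferase output in an NIH/3T3-derived stable reporter clone stimulated with conditioned medium for 24hr.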

Experiment [15] is described as follows: qHTS assay to identify small molecule agonists or antagonists of the thyroid stimulating hormone receptor (TSHR) signaling pathway - wild type cell line counter screen (AID 1259384; calls by dose curve; also: % is scaled to controls: 0 for no effect and ±100 for the full control effect). In outline: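 Wild-type Hek293 cells, 800/well, 18 h at 37C, then compound with Ro20-1724 for 30 min RT. cAMP by HTRF (cAMP-d2/anti-cAMP cryptate), 1 h RT, fluorescence read. 15 concentrations, triplicates.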

Experiment [16] deals with Cytochrome P450 1A2 (Homo sapiens) (UniProt P05177). As to the kind of experiment: Cytochrome P450 Family 1 Subfamily A Member 2 (CYP1A2) small molecule antagonists: luciferase reporter qHTS assay (AID 1671199). Also: nearly all actives have a fitted effect of over 50% in size. Also: potency is read from the fitted curve at half-maximal effect. In outline:
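Inhibition of CYP1A2 conversion of proluciferin to luciferin, detected by luminescence. Reaction run 1 h at room temperature with NADPH regeneration after brief compound preincubation.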
(In general: In a reporter assay the amount or activity of a reporter protein is the signal.)

In experiment [17] the target is Voltage-gated inwardly rectifying potassium channel KCNH2 (Homo sapiens) (UniProt Q12809). As to the kind of experiment: Human Ether-a-go-go-Related Gene (hERG) channel small molecule antagonists: fluorescence cell-based qHTS assay (AID 1671200). Also: nearly all actives have a fitted effect of over 50% in size. Also: potency is read from the fitted curve at half-maximal effect. In outline: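 Channel function was assessed by thallium flux. Cells seeded the previous day and kept at 37 C took up FluxOR II dye over 1 h in the dark at room temperature, then sat another 10 min before stimulation.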
Voltage-gated inwardly rectifying potassium channel KCNH2 (Homo sapiens), sequence (Q12809 whole entry, looked up): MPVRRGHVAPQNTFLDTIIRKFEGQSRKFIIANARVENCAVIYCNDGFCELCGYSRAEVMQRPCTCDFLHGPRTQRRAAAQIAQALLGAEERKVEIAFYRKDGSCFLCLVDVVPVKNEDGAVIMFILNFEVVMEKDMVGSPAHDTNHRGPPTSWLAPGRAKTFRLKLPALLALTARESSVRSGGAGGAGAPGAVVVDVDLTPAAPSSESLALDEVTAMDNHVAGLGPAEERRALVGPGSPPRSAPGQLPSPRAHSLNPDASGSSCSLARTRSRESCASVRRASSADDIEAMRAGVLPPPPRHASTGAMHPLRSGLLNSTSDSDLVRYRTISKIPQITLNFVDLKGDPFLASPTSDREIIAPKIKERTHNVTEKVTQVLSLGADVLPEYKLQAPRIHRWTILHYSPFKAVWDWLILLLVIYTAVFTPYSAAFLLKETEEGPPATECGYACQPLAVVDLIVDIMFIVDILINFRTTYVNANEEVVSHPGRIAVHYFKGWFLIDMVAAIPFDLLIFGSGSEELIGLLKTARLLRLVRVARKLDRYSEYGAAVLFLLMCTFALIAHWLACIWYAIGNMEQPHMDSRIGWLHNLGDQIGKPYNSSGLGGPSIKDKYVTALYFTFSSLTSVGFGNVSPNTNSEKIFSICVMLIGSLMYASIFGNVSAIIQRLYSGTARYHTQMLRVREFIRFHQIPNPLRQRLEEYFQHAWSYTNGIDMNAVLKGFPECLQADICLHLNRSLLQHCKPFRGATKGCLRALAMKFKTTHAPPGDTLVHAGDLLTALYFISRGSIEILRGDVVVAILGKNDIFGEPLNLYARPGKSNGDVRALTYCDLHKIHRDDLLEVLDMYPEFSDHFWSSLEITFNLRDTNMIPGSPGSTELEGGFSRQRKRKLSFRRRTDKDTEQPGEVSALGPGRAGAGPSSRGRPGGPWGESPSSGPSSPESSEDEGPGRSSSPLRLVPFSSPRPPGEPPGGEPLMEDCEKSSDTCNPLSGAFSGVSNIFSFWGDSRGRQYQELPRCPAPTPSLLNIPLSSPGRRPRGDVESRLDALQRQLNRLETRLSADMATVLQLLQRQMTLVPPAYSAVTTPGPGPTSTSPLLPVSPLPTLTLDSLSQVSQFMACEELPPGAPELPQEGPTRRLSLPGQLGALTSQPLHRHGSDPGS
Background: hERG is a cardiac potassium channel; its block is linked to QT prolongation.

The target of experiment [18] is Nuclear receptor subfamily 1 group I member 3 (Homo sapiens) (UniProt Q14994). As to the kind of experiment: qHTS assay to identify small molecule antagonists of the constitutive androstane receptor (CAR) signaling pathway (AID 1224838). Also: nearly all actives have a fitted effect of over 40% in size. Also: potency is read from the fitted curve at half-maximal effect. In outline: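 Compounds were titrated across 15 concentrations onto HepG2 cells double-stably expressing hCAR and a CYP2B6-2.2kb reporter, together with 50 nM CITCO (final). After 24 h at 37 C, luciferase activity was measured by luminescence.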
Nuclear receptor subfamily 1 group I member 3 (Homo sapiens), sequence (Q14994 whole entry, looked up): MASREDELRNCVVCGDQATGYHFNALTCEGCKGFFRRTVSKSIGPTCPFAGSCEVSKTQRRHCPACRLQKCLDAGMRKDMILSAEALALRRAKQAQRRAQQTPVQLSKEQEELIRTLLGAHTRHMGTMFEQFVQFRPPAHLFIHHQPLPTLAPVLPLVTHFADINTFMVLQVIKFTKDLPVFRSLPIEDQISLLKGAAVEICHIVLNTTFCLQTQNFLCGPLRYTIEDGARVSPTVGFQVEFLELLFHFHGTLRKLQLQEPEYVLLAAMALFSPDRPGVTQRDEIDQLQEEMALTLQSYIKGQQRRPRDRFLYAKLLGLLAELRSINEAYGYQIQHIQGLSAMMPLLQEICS

Experiment [19] can be described thus: A CellTox Green Cytotoxicity Assay to monitor cytotoxicity in HepG2 cells - 16 hour (AID 1224876). Also: nearly all actives have a fitted effect of over 45% in size. Also: potency is read from the fitted curve at half-maximal effect. In outline:
as §4

Experiment [20] is described as follows: qHTS assay for small molecule agonists of the p53 signaling pathway (AID 651631; calls by dose curve; also: nearly all actives have a fitted effect of over 15% in size; also: potency is read from the fitted curve at half-maximal effect). In outline:
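Read-out is beta-lactamase FRET fluorescence measured 2 h after substrate addition at room temperature, in HCT-116 cells with a p53 response element-driven reporter exposed to compounds for 16 h at 37 °C.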

“And” between values parts separate entries of the source, which are not always exact repeats. Equal values may be shown once. Inconclusive results are not listed. A structure can be active in one record and inactive in another. The source made the active and inactive calls. Unless noted, calls follow the shape of the dose curve; as a rule, active = well fitted curve in the direction sought with a large enough effect in the repeat runs; inconclusive = weak or mixed curves; inactive = no such curve, though single readings can be large; an effect the other way counts as inactive or inconclusive.

Cytochrome P450 1A2 (Homo sapiens), sequence (P05177 whole entry, looked up): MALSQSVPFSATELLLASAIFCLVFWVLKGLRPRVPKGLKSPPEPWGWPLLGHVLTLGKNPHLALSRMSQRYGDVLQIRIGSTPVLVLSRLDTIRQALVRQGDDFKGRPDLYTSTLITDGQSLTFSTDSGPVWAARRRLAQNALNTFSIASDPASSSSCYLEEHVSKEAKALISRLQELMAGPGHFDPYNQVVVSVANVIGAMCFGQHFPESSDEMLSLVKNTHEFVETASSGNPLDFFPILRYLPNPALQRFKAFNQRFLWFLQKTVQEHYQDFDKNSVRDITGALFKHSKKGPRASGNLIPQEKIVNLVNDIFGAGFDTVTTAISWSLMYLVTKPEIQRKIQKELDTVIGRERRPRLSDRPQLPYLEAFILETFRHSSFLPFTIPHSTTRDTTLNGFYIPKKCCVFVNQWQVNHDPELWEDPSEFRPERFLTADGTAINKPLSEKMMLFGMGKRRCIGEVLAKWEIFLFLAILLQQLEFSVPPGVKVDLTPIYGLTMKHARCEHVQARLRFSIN

On to `O=[N+]([O-])c1c(Cl)c(Cl)cc(Cl)c1Cl`, for which the Potency entry in experiment [1], in experiment [2], in [3], in experiment [6], in experiment [9] and in experiment [10] was “inactive” throughout. In addition, the Potency entry in [11], in [12], in experiment [14] and in [17] was “inactive” in each case. Moreover, the figures for the Potency in experiment [4], in experiment [8] and in [16] were 49 µM (active), 49 µM (active) and 4.8 µM (active), respectively. Moreover, the max response in [5] is 0.554% (inactive). In addition, the molecule was classed as inactive in experiment [7], in experiment [13] and in experiment [15].

In the case of `COc1cc(OC)c(OC)cc1C=O`, the Potency result in [1], in experiment [2], in experiment [18], in [3], in [4] and in experiment [19] was “inactive” throughout. The Potency result in experiment [6], in experiment [8], in experiment [9], in experiment [12] and in [17] was “inactive” in each case. For the same molecule, in experiment [5], the max response was -0.404% (inactive). The molecule was classed as inactive in [7], in experiment [13] and in [15]. For the same molecule, the results for the Potency in [14] and in experiment [16] were 13.3 µM (active) and 11 µM (active), respectively.

Turning to `O=C(Nc1ccccc1-c1ccc(Cl)cc1)c1cccnc1Cl`, the Potency result in experiment [1], in [2], in experiment [18], in experiment [3], in [6] and in [11] was “inactive” throughout. The Potency result in experiment [12] and in [17] was “inactive” in each case. For the same molecule, the Potency is 41.2 µM (active) in experiment [19], 41.2 µM (active) in experiment [10] and 8.42 µM (active) in experiment [16]. Also, the molecule was called inactive in [7], in [13] and in experiment [15].

Turning to `CN1CSC(=S)N(C)C1`, the Potency result in [20], in [19], in experiment [8], in experiment [9], in experiment [10] and in experiment [17] was “inactive” throughout. The Potency in experiment [18] was 3.84 µM (active) and 7.67 µM (active); in experiment [3], 12.3 µM (active); in experiment [4], 6.88 µM (active) and 12.3 µM (active); in [5] it was 13.7 µM (active) and 21.8 µM (active); in [6] it was 15.4 µM (active); in experiment [11] it was 17.1 µM (active). Further, the Potency was 342 nM (active) and 1.08 µM (active) in experiment [14]; “inactive and 39.8 µM (active)” in experiment [16]. Moreover, the result in [7], in experiment [13] and in [15] was inactive.

`Brc1cc(Br)cc(Br)c1`: the Potency entry in experiment [18] is “inactive”.

With `COc1ccc(C(c2ccc(OC)cc2)C(Cl)(Cl)Cl)cc1`, the Potency was 30.6 µM (active) in experiment [20], 52.6 µM (active) in [5], 21.6 µM (active) in experiment [14] and 25 µM (active) in [16]. The Potency result in experiment [18], in experiment [3], in [4], in experiment [19], in experiment [8] and in experiment [9] was “inactive” in each case. For the same molecule, the Potency entry in [10], in experiment [11] and in experiment [12] was “inactive” in each case. For the same molecule, the molecule was classed as inactive in [7], in [13] and in experiment [15].

Turning to `O=S(=O)(C(Cl)(Cl)Cl)C(Cl)(Cl)Cl`, the Potency in experiment [1] was 49 µM (active); in experiment [18] it was 24.3 µM (active); in experiment [3], 34.7 µM (active); in experiment [4], 17.4 µM (active); in experiment [5] it was 8.71 µM (active); in [19], 38.9 µM (active). Moreover, the Potency in experiment [6] was 34.7 µM (active); in experiment [8], 24.5 µM (active); in experiment [10], 34.7 µM (active); in experiment [12], 54.5 µM (active); in experiment [14] it was 2.17 µM (active); in experiment [16] it was 22.4 µM (active). The Potency in experiment [17] is 24.5 µM (active). Besides, the outcome in experiment [7] and in [15] was inactive. Further, the Potency result in [11] was “inactive”.

With `ClC(Cl)=C(c1ccc(Cl)cc1)c1ccccc1Cl`, the Potency entry in experiment [1], in [18], in experiment [3], in [19], in experiment [6] and in experiment [8] was “inactive” each time. Further, the Potency result in experiment [9], in [10], in experiment [11], in experiment [12], in [14] and in experiment [16] was “inactive” each time. The molecule was called inactive in [7], in experiment [13] and in [15]. Moreover, the Potency in experiment [17] was 21.9 µM (active).

Regarding `CC(c1ccccc1)(c1ccc(O)cc1)c1ccc(O)cc1`, the Potency in experiment [1] was 49 µM (active); in [5] it was 43.6 µM (active); in [14], 21.7 µM (active). For the same molecule, the Potency entry in experiment [3], in experiment [6], in [9], in experiment [11], in [12] and in experiment [16] was “inactive” each time. The Potency entry in experiment [17] was “inactive”. Also, the molecule was classed as inactive in experiment [13] and in experiment [15].

Values taken from PubChem BioAssay (Tox21).
